# Experimental data from ChEMBL document CHEMBL1201862, “PubChem BioAssay data set” (2004).
# Only a part of the results of these assays is listed, not drawn at random.
# Molecular target: T1, Protein RecA (Mycobacterium tuberculosis) (UniProt P9WHJ3)
# T1 sequence (whole entry): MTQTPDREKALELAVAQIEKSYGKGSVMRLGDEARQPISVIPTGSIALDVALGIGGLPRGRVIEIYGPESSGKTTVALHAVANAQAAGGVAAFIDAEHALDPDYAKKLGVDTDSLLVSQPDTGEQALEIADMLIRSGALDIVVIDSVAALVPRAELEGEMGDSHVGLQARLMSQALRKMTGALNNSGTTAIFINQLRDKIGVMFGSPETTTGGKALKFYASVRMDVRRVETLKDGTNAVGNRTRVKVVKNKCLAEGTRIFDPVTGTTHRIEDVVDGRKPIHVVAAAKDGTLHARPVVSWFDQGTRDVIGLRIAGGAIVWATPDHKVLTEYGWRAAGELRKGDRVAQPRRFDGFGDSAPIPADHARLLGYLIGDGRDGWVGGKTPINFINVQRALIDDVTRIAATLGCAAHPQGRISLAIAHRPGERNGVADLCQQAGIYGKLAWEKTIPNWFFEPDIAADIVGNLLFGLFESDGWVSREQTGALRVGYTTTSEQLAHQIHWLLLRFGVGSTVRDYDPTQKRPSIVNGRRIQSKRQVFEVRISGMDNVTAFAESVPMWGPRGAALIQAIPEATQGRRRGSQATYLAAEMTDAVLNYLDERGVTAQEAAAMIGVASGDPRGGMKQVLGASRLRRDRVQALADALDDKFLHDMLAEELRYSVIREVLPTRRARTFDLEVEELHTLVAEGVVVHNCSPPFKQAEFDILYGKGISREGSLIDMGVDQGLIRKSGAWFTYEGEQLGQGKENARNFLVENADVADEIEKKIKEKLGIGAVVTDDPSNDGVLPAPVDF
# Assay: M. tuberculosis H37Rv growth inhibition, dose response, strain H37Rv (AID 489010); call rule not given here;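 also: whole Mycobacterium tuberculosis cells grown in culture and not purified RecA protein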
# Format: functional
row,Structure (SMILES),IC90
1,CSc1nnc(NC(=O)c2nc(S(=O)(=O)Cc3cccc(C)c3)ncc2Cl)s1,44.7 µM (active)
2,Cc1ccc(-n2nnc3c(SCC(=O)NCC4CCCO4)ncnc32)cc1 (centres undefined),> 100 µM (active)
3,Cc1ccc(Sc2ccc(NC(=O)CCl)cc2)cc1C,52.4 µM (active)
4,CN(C1=C(NC(=O)c2ccc(Cl)cc2)C(=O)c2ccccc2C1=O)c1ccccc1,16.7 µM (active)
5,CC(C)c1nnc(NC(=O)c2nc(S(=O)(=O)Cc3ccc(F)cc3)ncc2Cl)s1,> 100 µM (active)
6,CC(C)(C)C1CCc2sc(C(=O)NNC(=O)CCl)cc2C1 (centres undefined),33.3 µM (active)
7,CC(C)(C)c1csc(Sc2ccc([N+](=O)[O-])cn2)n1,> 100 µM (active)
8,C/C(=N\NC(=O)c1ccncc1)c1cc2ccccc2oc1=O,0.43 µM (active)
9,CCN(CC)CCNC(=O)c1ccc2c(c1NCCO)C(=O)c1ccccc1C2=O,> 100 µM (active)
10,O=C(Cc1ccccc1)c1c[nH]c(C(=O)C(Cl)(Cl)Cl)c1,> 100 µM (active)
11,COc1ccc(N(C(=O)CCl)C(C(=O)NCCc2ccccc2)c2cccs2)cc1 (centres undefined),22.9 µM (active)
12,Cc1nn(-c2ccccc2)c(Cl)c1CN(C(=O)CCl)c1cccc2ccccc12,35.5 µM (active)
13,O=C(NC(N=C(S)Nc1ccc(Cl)cc1Cl)C(Cl)(Cl)Cl)c1cccc([N+](=O)[O-])c1 (centres undefined),15.2 µM (active)
14,Cc1nc2c(=O)n(C)c(=O)nc-2n(C)n1,4.19 µM (active)
15,COc1cc2c(cc1OC)-c1c(OC)c(OC)cc3c1C(C2)N(C)CC3 (centres undefined),40.2 µM (active)
16,Cc1[nH]n(-c2ccccc2)c(=O)c1C(C[N+](=O)[O-])c1ccc(F)cc1 (centres undefined),32.8 µM (active)
17,COC(=O)c1c(C)oc2ccc(N(C(=O)c3ccncc3)S(=O)(=O)c3ccc4ccccc4c3)cc12,> 100 µM (active)

row,Structure (SMILES),IC90
1,CSc1nnc(NC(=O)c2nc(S(=O)(=O)Cc3ccccc3F)ncc2Cl)s1,> 100 µM (active)
2,Cc1ccc(C(=O)OCn2ncc(Cl)c(Cl)c2=O)cc1,> 100 µM (active)
3,Cc1oc2c(c1C(=O)N1CCOCC1)C(=O)c1ccccc1C2=O,35.2 µM (active)
4,Cc1sc2ncnc(Sc3nnnn3-c3ccccc3)c2c1C,> 100 µM (active)
5,O=C(CCl)N(c1ccc(Cl)cc1)c1c[nH]c2ccccc12,4.5 µM (active)
6,CCC(C)[C@@H](NC(=O)OC(C)(C)C)c1nnc(S(=O)(=O)Cc2cccc(C)c2)o1 (some centres undefined),> 100 µM (active)
7,Cc1ccc(C)c(Sc2ccc(NC(=O)CCl)cc2)c1,> 100 µM (active)
8,COc1ccc(C(=O)c2c(C(F)(F)F)oc3c2C(=O)c2ccccc2C3=O)cc1OC,13.8 µM (active)
9,Cc1ccc(N(NC(=O)C(O)(c2ccccc2)c2ccccc2)C(=O)CCl)cc1,27.4 µM (active)
10,Cc1nn(-c2ccccc2)c(Cl)c1CN(C(=O)CCl)c1ccc(Cl)cc1,8.54 µM (active)
11,O=C(OCn1ncc(Cl)c(Cl)c1=O)c1cccc(C(F)(F)F)c1,> 100 µM (active)
12,Cn1nc(-c2ccc(Cl)cc2)nc2c(=O)n(C)c(=O)nc1-2,20 µM (active)
13,C=CCOc1ccccc1CN(C(=O)CCl)c1ccc2c(c1)OCO2,8.42 µM (active)
14,Cc1ccc(N(C(=O)CCl)C(C(=O)NC2CCCCC2)c2cccnc2)cc1C (centres undefined),30.1 µM (active)
15,COc1ccc2nc(C)cc(Sc3nc4ccccc4s3)c2c1,> 100 µM (active)
16,CN(C1=C(NC(=O)c2ccccc2)C(=O)c2ccccc2C1=O)C1CCS(=O)(=O)C1 (centres undefined),> 100 µM (active)
17,COC(=O)c1sc(-c2ccc(C(C)(C)C)cc2)cc1NC(=O)/C=C/C(=O)O,42.7 µM (active)
